Pf growth 48h – P. falciparum growth inhibition at 48 hours (one generation); P. falciparum luciferase growth in erythrocytes, 48 h; Potency, µM (titrated, usually from 28.7 µM), usual class: inhibitors; actives 5.9% (n = 310,000); AID 504832
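Growth was read as firefly luciferase luminescence after a 48 h, 37 C, 5% CO2 exposure of compounds to reporter-bearing P. falciparum cultures (0.1% parasitemia, 2% hematocrit final) in Albumax-supplemented RPMI 1640.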
SARS PLpro yeast – SARS-CoV PLP inhibition in yeast; S. cerevisiae expressing SARS-CoV PLpro, growth rescue; Potency, µM (series often up to 32.9 µM), actives largely listed as activators; actives 0.19% (n = 330,000); AID 485353; calls by dose curve; further: nearly all actives have a fitted effect of over 55% in size
HCMV inh – blocks human cytomegalovirus replication; actives 4.5% (n = 410,000); HFF cells, HCMV-luciferase reporter, 72 h; hits give low values; AID 1259415; activity change, negative = inhibition, % at 57.5 µM; in the data active means activity change below about -60%; inconclusive means no clear call, values can overlap the other calls; inactive means above about -39%
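Luciferase read-out from HCMV-luciferase-infected HFFs (MOI 1 PFU/cell) 72 h post infection at 37C; compounds added after 16 h cell attachment; activity normalized between buffer-only basal and Salinomycin (10uM) inhibitor controls.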
Sm TGR block – S. mansoni TGR enzyme inhibition; Q962Y6; purified TGR, DTNB reduction, TNB absorbance 405 nm; Potency, µM (series often up to 114 µM), actives largely listed as inhibitors; actives 3% (n = 360,000); AID 485364; further: nearly all actives have a fitted effect of over 60% in size
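First, TGR (20 nM dispensed) and NADPH were mixed with compound. Second, a 15 min room-temperature incubation followed. Third, further NADPH and then DTNB were added to start the reaction. Finally, TNB absorbance was monitored kinetically.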
HCV inhibitor – HCV inhibition | Huh7.5.1 HCVcc-Cre infection, luciferase reporter, 44 h | Potency, µM (highest dose often 41.8 µM), hits mostly inhibitors | actives 3.4% (n = 340,000)
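Seed cells (1,000/well) for 4 h; treat with compound and infect with HCVcc-Cre, moi about 0.5. Incubate 44 h, then detect luciferase activity.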
Pf growth 96h – P. falciparum growth inhibition at 96 hour, primary screen for plastid delayed-death inhibitors; actives 6.9% (n = 320,000); P. falciparum luciferase reporter growth, 96 h; Potency, µM (titrated, usually from 28.7 µM), most hits filed as inhibitors
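Two-generation exposure (96 h) targets delayed-death phenotype. Reporter parasites carrying integrated firefly luciferase, in red cells at 2% hematocrit and 0.05% parasitemia final, kept at 37 C, 5% CO2; luminescence loss indicates inhibition.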
A number is an active result; - = inactive; ? = inconclusive; . = no result given; [ ] = remark or other dose. Hits are enriched below; roughly 15% of the tested compounds scored in any of these assays. Unless noted, the call rests on the fitted dose curve; in most records, active means well fitted curve in the direction sought with a large enough effect; inconclusive means small, poorly fitted or top-dose-only effect, or another doubt; inactive means no such curve, though single readings can be large; an effect the other way counts as inactive or inconclusive.

SMILES	Pf growth 48h	SARS PLpro yeast	HCMV inh	Sm TGR block	HCV inhibitor	Pf growth 96h
O=C(NCc1ccccc1)C1=C[C@H](c2ccc3c(c2)OCO3)C[C@H](OCCCCO)O1	-	-	-	?	-	-
O=C(COC(=O)c1cccc2c1C(=O)c1ccccc1C2=O)NC1CCCCC1	?	-	?	-	?	?
CCC(O)C1CCN(C(=O)c2ccc(OC3CCN(Cc4ccccn4)CC3)cc2)CC1 (stereo unspecified)	?	-	-	?	-	-
COC(=O)c1ccccc1NC(=O)CSc1nncn1C	11.7µM	-	-	-	-	-
COc1ccc2[nH]c(=O)c(CN(C(=O)NC3CCCCC3)C3CCCCC3)cc2c1	-	-	-	-	-	?
COc1ccc(CNc2nc(SCc3ccc(Cl)cc3)nc3ccccc23)cc1	.	.	-	-	.	.
NS(=O)(=O)c1ccc(CCNC(=O)CSc2nc3ccccc3c(=O)n2CC2CCCO2)cc1 (stereo unspecified)	?	-	-	-	-	?
CCOC(=O)[C@@H]1[C@H]2COc3ccc(Br)cc3[C@@H]2N2C(=O)N(c3ccc(C)cc3)C(=O)[C@]12C	?	-	?	-	-	13.1µM
CCN(CC)CCNC(=O)c1ccc(NC(=O)c2ccc3c(c2)CCC3)cc1	5.2µM	-	-	-	11µM	3.7µM
Cc1cc(C(=S)N2CCOCC2)c(C)n1-c1ccc(Cl)cc1	?	-	?	-	-	-
CCOC(=O)[C@@H](NC(=O)/C=C/[C@H]1O[C@@H](n2ccc(=O)[nH]c2=O)[C@H](O)[C@@H]1O)C(C)C	.	.	-	.	.	.
Cc1cccc(N2CC(O)(c3cccs3)[N+]3=C2CCCC3)c1 (stereo unspecified)	-	-	-	-	-	-
Cc1oc(-c2ccc(C(=O)Nc3cccc(C(F)(F)F)c3)cc2)nc1CSc1ccccc1	.	.	-98	-	.	.
O=c1c2ccccc2c(C=Nc2cccc(S(=O)(=O)NC3=NCCCCC3)c2)c(O)n1Cc1ccccc1	1.7µM	-	-	-	-	?
CN1CCN(C(=O)/C(=C/c2ccccc2)c2ccccc2)CC1	-	-	-	-	-	.
Cc1cc2c(cc1C)-n1nnnc1C(N1CCN(CC(=O)NC(C)C)CC1)C(=O)N2 (stereo unspecified)	.	.	-	.	.	.
COCCn1c(C)cc(C2=NNC(=Nc3ccc(OC)cc3)SC2)c1C	13µM	-	.	-	-	3.7µM
CC(=O)C1=C(O)C(=O)N(CCCCCC(=O)O)C1c1ccc(N(C)C)cc1 (stereo unspecified)	-	-	-	-	?	.
Cc1ccc(/C=C/C(=O)O)cc1S(=O)(=O)N1CCCCC1	-	-	-	-	-	-
Cc1ccc(CN2C(=O)c3ccccc3C2c2nnnn2C(C)C)cc1 (stereo unspecified)	.	.	-	.	.	.
COc1cc(C(=O)OCC(=O)Nc2ccc(N3CCOCC3)cc2)ccc1OCC(C)C	-	.	-	50.1µM	-	-
COCCn1c(C)cc(C2=NNC(=Nc3ccccc3)SC2)c1C	?	-	-	-	?	-
O=C(C1=C(O)C(=O)N(CCN2CCOCC2)C1c1cccc(O)c1)c1cc2ccccc2o1 (stereo unspecified)	-	-	-	?	-	-
CC1=C(C(=O)Nc2cccnc2)C(c2cccnc2)n2nc(-c3cccs3)nc2N1 (stereo unspecified)	-	-	-	-	-	9.28µM
CCSc1nc(N)c(C#N)c(-c2ccccc2Cl)c1C#N	.	-	-63	-	-	.
SMILES	Pf growth 48h	SARS PLpro yeast	HCMV inh	Sm TGR block	HCV inhibitor	Pf growth 96h
CCc1nccn1S(=O)(=O)c1ccc(Br)cc1Br	-	-	-	-	-	0.93µM
O=C(Oc1ccc([N+](=O)[O-])cc1)c1cncc(Br)c1	-	-	-	18µM	-	-
COc1ccc(N(Cc2cccs2)C(=O)COc2cc(C)c(Cl)c(C)c2)cc1	.	.	-99	-	.	.
O=C(CCl)c1ccc2c(c1)CCN2C(=O)C1CCCCC1	?	-	-	1.26µM	?	?
CCN(CC)C(=O)CC(c1ccccc1)c1ccco1 (stereo unspecified)	?	-	-	?	-	?
Cc1cc(C)c[n+](CC(=O)c2ccc(C)c([N+](=O)[O-])c2)c1	-	-	-	-	-	?
COc1ccc(/C=N/N=C/c2ccc(OC)c(OC)c2)cc1OC	3.7µM	-	-	-	-	-
Cc1c(C)c2ccc(OCC(=O)NCCCn3ccnc3)c(C)c2oc1=O	?	-	-	-	-	?
CC(=O)N(CCc1cccc(C)c1)Cc1cc2cc(C)ccc2[nH]c1=O	-	-	-	?	-	-
CCOC(=O)c1sc(=S)n(-c2ccccc2OC)c1N	-	-	-	-	-	6.6µM
CCC(=O)N1CCc2cc(S(=O)(=O)CCC(=O)Nc3cc(Cl)ccc3OC)ccc21	.	.	-	-	.	.
CCc1ccccc1NC(=O)C1CCN(S(C)(=O)=O)CC1	.	.	-	.	-	.
CC(=O)N1N=C(c2cccc(NS(=O)(=O)c3ccc(C)cc3)c2)CC1c1ccco1 (stereo unspecified)	?	-	-	?	3.2µM	?
CC(=O)Nc1sc(N/N=C/c2ccc(C)cc2)nc1-c1ccc(C)cc1	?	-	-	-	-	?
CCN(CC)CCNC(=O)c1ccc(NC(=O)c2ccccc2-c2ccc(C(F)(F)F)cc2)cc1	13µM	-	-	-	?	9.3µM
COc1ccc(OC)c(C2C(C#N)=C(N)N(N(C)C)C3=C2C(=O)CCC3)c1 (stereo unspecified)	-	-	-	-	-	-
COc1ccc(CNC(=S)Nc2ccc(OC)cc2)cc1	-	11µM	-	-	-	-
CN(C)/C=N/c1c(C(=O)NCc2ccccc2)nnn1Cc1ccccc1	2.6µM	-	-	-	-	-
COc1ccc(NC(=O)CN(C)CC(=O)Nc2sc3c(c2C#N)CCC3)cc1	?	-	-	-	-	9.3µM
O=C(NCC(c1ccco1)N1CCCC1)c1cccc(S(=O)(=O)Nc2ccc(F)cc2)c1 (stereo unspecified)	13µM	-	-	-	?	15µM
CNc1nc2cnc(Nc3ccc(F)cc3)cc2n1-c1cccc(C(F)(F)F)c1	.	.	-	.	.	.
CC(C)c1ccc(NC(=O)CCNC(=O)N2CC(=O)Nc3ccccc32)cc1	?	-	-	-	-	?
CCc1cccc(NC(=O)CC2Oc3ccc(C)cc3NC2=O)c1 (stereo unspecified)	.	.	-	-	.	.
Cc1ccc2c(c1)c1c(n2C)-c2[nH]ncc2CC1	-	-	-	-	10µM	-
CSc1ncc(/C=C2/C(=O)NC(=O)N(C3CCCCC3)C2=O)cn1	-	-	-	5.01µM	-	?
SMILES	Pf growth 48h	SARS PLpro yeast	HCMV inh	Sm TGR block	HCV inhibitor	Pf growth 96h
Cc1[nH]c(=S)[nH]c(=O)c1Cc1ccccc1	-	-	-	-	-	13.1µM
N#Cc1c(-c2ccccc2)cc(-c2ccccc2)nc1SCC(O)CS(=O)(=O)Cc1ccc(Cl)cc1 (stereo unspecified)	.	.	-	-	.	.
O=C(c1ccc2c(c1)N(Cc1ccccc1)CCS2)N1CCCCC1	?	-	?	-	?	0.74µM
Brc1cc2ccccc2[n+](Cc2ccccc2)c1	?	-	-101	-	?	?
COc1ccc(-c2ccc(C#N)c(SCC(=O)Nc3sc4c(c3C#N)CCC4)n2)cc1	-	-	-	-	-	-
COc1ccc(S(N)(=O)=O)cc1C(=O)N(C)CC(=O)Nc1ccc(N2CCOCC2)cc1	-	-	-	-	-	-
